Compound activity from PubChem BioAssay.
GALR2 agonist – GALR2 receptor agonists, primary screen, cell-based. Galanin receptor type 2 (Homo sapiens), O43603. GALR2-expressing cells, agonist activation read-out. activation, % (concentration not given with the values). 0.48% of 140,000 active. AID 803, 2007; in the data active = activation above about 5%, passing the limit was not always enough;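 note: 0% = vehicle buffer wells and 100% = reference agonist at full effect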
GALR2 antag – GALR2 antagonists in receptor-expressing cells, primary screen. 0.39% of 140,000 active. Galanin receptor type 2 (Homo sapiens), O43603. AID 828, 2007. inhibition, % at 4 µM. antagonist mode; in the data active = inhibition above about 27%;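 note: cells stimulated with galanin 1-16 at roughly its EC80; 0% = agonist challenge control and 100% = basal control without agonist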
S1P2 blocker – human S1P2 receptor antagonists, primary screen, cell-based. Sphingosine 1-phosphate receptor 2 (Homo sapiens), O95136. cell-based S1P2 antagonist assay, inhibition at 5 uM. inhibition, % at 5 µM. 0.21% of 97,000 active. AID 736, 2007; in the data active = inhibition above about 45%;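 note: CRE beta-lactamase reporter cells expressing human S1P2 stimulated with S1P; 0% = agonist at EC80 alone and 100% = agonist plus reference antagonist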
S1P2 ag – S1P2 receptor agonists, primary screen, cell-based. activation, % at 4.5 µM. AID 729, 2007. 0.46% of 97,000 active. S1P2-expressing cell line, agonist reporter read-out; in the data active = activation above about 16%;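 note: 0% = vehicle low control and 100% = maximal reference agonist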
DAT uptake mod – changed hDAT dopamine uptake under cocaine IC80, either direction, primary screen, cocaine antagonist project, cell-based, LLC-PK1 hDAT, [14C]-dopamine uptake, MLSMR | LLC-PK1 hDAT cells, [14C]-dopamine uptake with cocaine IC80; actives deviate in either direction | 1.3% of 110,000 active | B-score at 10 µM | Sodium-dependent dopamine transporter (Homo sapiens), Q01959;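 active = Z score or B-score, a plate-position-corrected score, falls beyond the plate's 99.7% confidence bounds, in either direction; inactive = both scores lie inside the 99.7% bounds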;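 note: scored against the spread of the other compound wells on the same plate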
Target sequence (Q01959 whole entry, looked up): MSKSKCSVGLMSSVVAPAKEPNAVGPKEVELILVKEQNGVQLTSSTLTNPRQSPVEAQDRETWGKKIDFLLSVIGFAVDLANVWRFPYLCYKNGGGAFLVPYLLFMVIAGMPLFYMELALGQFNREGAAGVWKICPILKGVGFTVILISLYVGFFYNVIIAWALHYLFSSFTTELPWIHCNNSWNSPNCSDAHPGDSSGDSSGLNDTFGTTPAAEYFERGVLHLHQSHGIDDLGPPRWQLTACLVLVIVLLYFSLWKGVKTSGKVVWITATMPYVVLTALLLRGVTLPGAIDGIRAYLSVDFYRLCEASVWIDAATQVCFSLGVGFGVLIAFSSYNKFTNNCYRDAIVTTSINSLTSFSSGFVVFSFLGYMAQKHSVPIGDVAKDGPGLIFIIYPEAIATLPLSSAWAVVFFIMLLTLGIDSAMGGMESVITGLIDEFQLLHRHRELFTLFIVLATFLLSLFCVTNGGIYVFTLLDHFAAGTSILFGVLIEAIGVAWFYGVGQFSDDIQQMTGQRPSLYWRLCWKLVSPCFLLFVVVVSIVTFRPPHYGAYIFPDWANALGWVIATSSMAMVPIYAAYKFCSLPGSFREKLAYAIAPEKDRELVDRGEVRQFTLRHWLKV
GALR2 agon conf – GALR2 agonists, retest of hits, confirmation, cell-based; shares compounds with GALR2 agonist; GALR2-expressing cells, agonist activation; activation, % at 5.6 µM; 10% of 460 active; in the data active = activation above about 8.4%;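 note: 0% = buffer-only vehicle wells and 100% = full reference agonist response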
BLA act counter – activators of NFAT-driven beta-lactamase reporter, confirmation, counter-screen for GALR2 agonist project, CHO NFAT-bla cells, FRET readout; shares compounds with GALR2 agonist; beta-lactamase FRET activation; activation, % at 5.6 µM; 10% of 460 active; AID 865, 2007;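 active = activation above the screen-wide mean activation plus 3 SD, cut at about 8% in these data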;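 note: 0% = DMSO with PBS wells and 100% = thapsigargin positive control wells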
Numbers without * were called inactive; / = no result given. Rows were chosen to be rich in hits. Some 2.1% of all compounds tested hit in one or more screens of this group.

SMILES | GALR2 agonist | GALR2 antag | S1P2 blocker | S1P2 ag | DAT uptake mod | others
COc1cc(NC(=O)c2cccc(C)c2)c(Cl)cc1[N+](=O)[O-] | -2 | 10 | / | / | /
CC(SCc1ccccc1)C(=O)NN=C1CCN(C)CC1 (configuration not stated) | 0 | -12 | 8 | -6 | -0.16
O=C(O)C1C2C=CC3(CN(Cc4ccccn4)C(=O)C13)O2 (configuration not stated) | -4 | 2 | 17 | -5 | -1.2
Fc1ccc(NCc2cccnc2)cc1 | 36* | -14 | -22 | 4 | -0.85 | GALR2 agon conf=-1;BLA act counter=-1
COc1ccc(NC(=O)C(=O)N2N=C(C(C)C)CC2(O)C(F)(F)F)cc1 (configuration not stated) | -4 | 16 | 8 | -9 | -0.2
CCCCCCN1C(=O)C(O)=C(C(C)=O)C1c1ccc(Cl)cc1 (configuration not stated) | -3 | 5 | / | / | -0.49
CCOc1ccc(Nc2nc(Cc3nnc(SCC(=O)NCc4ccco4)n3CC)cs2)cc1 | 12* | -17 | -11 | -6 | 2.8 | GALR2 agon conf=12*;BLA act counter=27*
Cc1ccc(NC(=O)CN2CCCN(S(=O)(=O)c3ccc(Br)s3)CC2)cc1 | 8 | -3 | -12 | -3 | -0.22 | GALR2 agon conf=0;BLA act counter=-1
CC(Cc1ccccc1)C(=O)NCc1ccncc1 (configuration not stated) | 0 | -1 | / | / | -1.5
O=C(NCC(=O)N1CCCC1C(=O)O)OC1CCCCC1 (configuration not stated) | -3 | 5 | 4 | -6 | -0.38
COC(=O)c1ccc2c(c1)C(C)(C)C(/C=C/c1ccccc1O)=[N+]2C | 13* | 17 | 32 | 5 | -3.6* | GALR2 agon conf=-2;BLA act counter=-7
N#CC1=C(N)Oc2ccc3ccc(O)cc3c2C1c1ccsc1 (configuration not stated) | 0 | 5 | / | / | /
COc1ccc(COc2cc(-c3cccc(OC)c3)nc3ccc(NC(=O)c4ccc(C)cc4)cc23)cc1 | -2 | 13 | / | / | 0.74
Cc1cccc(/C=N/NC(=O)C(C)Nc2cccc3ccccc23)n1 (configuration not stated) | -2 | -2 | 6 | -6 | 2.5*
Cc1cc(NC(NC(=O)c2ccco2)(C(F)(F)F)C(F)(F)F)no1 | 8 | 4 | -14 | -6 | 0.097 | GALR2 agon conf=0;BLA act counter=-1
NC(CC(=O)OC1CCCCC1)C(=O)OC1CCCCC1 (configuration not stated) | 8 | -3 | 9 | 2 | -0.47 | GALR2 agon conf=-1;BLA act counter=-1
O=C(NCc1ccco1)C1Cc2ccccc2CN1S(=O)(=O)c1ccccc1F (configuration not stated) | -3 | 2 | -3 | -1 | /
Nc1c(C(=O)NCc2ccccc2)c2nc3ccccc3nc2n1CCCN1CCOCC1 | 16* | -16 | / | / | / | GALR2 agon conf=11*;BLA act counter=23*
CCC(C)C(NC(=O)c1ccccc1NC(=O)c1ccc(OC)cc1)C(=O)NCc1ccco1 (configuration not stated) | 14* | 1 | 6 | 0 | -1.2 | GALR2 agon conf=7;BLA act counter=4
Cc1ccc2nc3c(cc(C(=O)NCC4CCCO4)c(=N)n3CCCOC(C)C)c(=O)n2c1 (configuration not stated) | 10 | -12 | -5 | 5 | 0.11 | GALR2 agon conf=1;BLA act counter=3
O=C(OCc1cnc(Cl)s1)c1ccccc1Cl | -2 | 0 | 15 | -2 | -0.73
COC(=O)c1cc2c(ccn2-c2ccc(F)cc2)n1CC(C)C | 8.8* | -26 | 5 | -4 | 0.5 | GALR2 agon conf=3;BLA act counter=6
CC(C)(C)c1cc(CCC(=O)NNC(=S)NC(=O)c2ccccc2)cc(C(C)(C)C)c1O | 35* | -5 | / | / | / | GALR2 agon conf=37*;BLA act counter=29*
O=C(CCSCCc1ccccn1)Nc1ccc(Cl)cn1 | 11 | -6 | 2 | -4 | 0.23 | GALR2 agon conf=-1;BLA act counter=0
Cc1nc(SCc2cccc(Oc3ccccc3)c2)n[nH]1 | -1 | 3 | -1 | -8 | -0.22
Cc1ccc(/C(N)=N/OC(=O)N2CCOCC2)cc1 | -2 | 5 | 11 | -8 | -0.038
O=C(NC(=S)Nc1ccc(NC(=O)c2cccs2)cc1)c1cc2ccccc2o1 | 11* | 4 | / | / | / | GALR2 agon conf=3;BLA act counter=2
